The list is not random: actives were taken first. Their share in the collection is about 1.6%.
KCNQ2 pot = enhances the rat KCNQ2 potassium channel. hit rate 0.54% among 310,000. B-score at 10 µM. O88943. CHO-K1 KCNQ2, FluxOR thallium flux fluorescence; stronger effect = higher value;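 active = fluorescence ratio B-score at least 3 SD of library B-scores, with initial fluorescence B-score within 3 of them, cut at about 5.3 in these data; same plate scores as AID 2156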;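 also: B-score of peak minus minimum over baseline fluorescence ratio after K+ and Tl+ stimulus; positive B-score means potentiation of KCNQ2 with more thallium influx and brighter signal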
Target sequence (O88943 whole entry, looked up): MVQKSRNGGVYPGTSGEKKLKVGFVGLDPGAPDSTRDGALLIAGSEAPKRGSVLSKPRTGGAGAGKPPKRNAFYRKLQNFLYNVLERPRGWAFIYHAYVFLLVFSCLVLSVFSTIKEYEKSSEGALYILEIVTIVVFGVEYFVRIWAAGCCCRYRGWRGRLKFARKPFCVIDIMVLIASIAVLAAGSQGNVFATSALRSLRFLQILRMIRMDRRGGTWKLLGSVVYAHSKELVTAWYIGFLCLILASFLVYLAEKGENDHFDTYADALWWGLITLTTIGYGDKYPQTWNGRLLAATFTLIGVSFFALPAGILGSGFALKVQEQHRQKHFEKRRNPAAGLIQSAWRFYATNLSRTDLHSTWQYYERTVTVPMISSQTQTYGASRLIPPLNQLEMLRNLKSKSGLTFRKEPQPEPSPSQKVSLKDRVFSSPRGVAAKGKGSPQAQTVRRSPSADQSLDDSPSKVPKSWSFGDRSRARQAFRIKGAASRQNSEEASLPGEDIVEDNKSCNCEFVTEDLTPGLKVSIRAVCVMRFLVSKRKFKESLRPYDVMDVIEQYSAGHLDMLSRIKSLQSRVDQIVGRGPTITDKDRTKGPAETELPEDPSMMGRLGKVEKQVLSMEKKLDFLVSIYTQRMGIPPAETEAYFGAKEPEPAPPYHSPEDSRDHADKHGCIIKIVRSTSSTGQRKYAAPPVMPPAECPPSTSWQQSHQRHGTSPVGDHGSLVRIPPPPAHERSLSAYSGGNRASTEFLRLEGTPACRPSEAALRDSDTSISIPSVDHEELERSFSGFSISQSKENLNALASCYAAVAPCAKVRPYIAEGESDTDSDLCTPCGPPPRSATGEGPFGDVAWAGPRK
KCNQ2 inh = blocks the rat KCNQ2 potassium channel. O88943. CHO-K1 KCNQ2, FluxOR thallium flux, 20 min; stronger effect = lower value. B-score at 10 µM. hit rate 1.1% among 310,000. AID 2156;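 active = fluorescence ratio B-score at most minus 3 library SDs, with starting brightness B-score within 2 library SDs, cut at about -5.5 in these data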
Of the large screens only hits and unclear results are named; the others gave an inactive call.

Cn1cc(S(=O)(=O)N2CCN(c3cccc(C(F)(F)F)c3)CC2)c(=O)n(C)c1=O	none (no result: KCNQ2 pot)
Cc1nnsc1-c1nnc(SCC(=O)c2ccc(F)cc2)n1C1CC1	none
O=C(OCC#CCSc1nnc(-c2cccc3ccccc23)o1)c1cccs1	KCNQ2 inh -5.8
O=C(CSc1nc2ccccc2[nH]1)N1CCCCC1	none
Nc1ccc(C(=O)N/N=C2\CCCc3c2[nH]c2ccccc32)cc1	none
C[C@@H](NC(=O)c1cc2c([nH]c3ccccc32)c(-c2ccccc2)n1)C(=O)O	none (no result: KCNQ2 pot)
Cc1oc(-c2ccccc2)nc1Cn1cccc1C1=NC(c2ccccc2)CO1 (centres undefined)	KCNQ2 inh -6
COc1ccc(N2CCN(C(=O)c3oc4ccccc4c3C)CC2)cc1	none (no result: KCNQ2 pot)
CC1(C)CN=C(N(Cc2ccccc2)C(=O)Nc2ccccc2)S1	KCNQ2 inh -6.4
CCC(CC)C(=O)Oc1c(Sc2ccccc2[N+](=O)[O-])c(C)nn1C(C)(C)C	KCNQ2 inh -6
CC1CN(C(=O)N2c3ccccc3Sc3ccccc32)CC(C)O1 (centres undefined)	KCNQ2 inh -6.2
CC(C)Oc1cccc(C(=O)C2CCCN(C(=O)CCc3cnn(C)c3)C2)c1 (centres undefined)	none
O=C1c2ccccc2C(=O)N1CCCCN(C(=O)c1ccc(Cl)s1)c1ccc(Cl)cc1	KCNQ2 inh -5.6
CCN(CC)CCNC(=O)c1cc2cc(Br)ccc2s1	none
COc1cccc(C(=O)Nn2c(-c3cccs3)nc3ccccc3c2=O)c1OC	KCNQ2 inh -6.4
Cc1ccc(S(=O)(=O)Oc2ccc(/C=C3/N=C(c4ccccc4)OC3=O)cc2)cc1	KCNQ2 inh -7.4
COc1ccccc1CNC(=O)CCC(=O)N1CC(C)Sc2ccccc21 (centres undefined)	KCNQ2 inh -6.3
Cc1sc2nc(CN3CCN(c4ccc(O)cc4)CC3)[nH]c(=O)c2c1C	none
O=C(CCl)c1ccc2c(c1)CCN2C(=O)C1CCCCC1	none
CCC(C)C(NC(=O)c1ccccc1NC(=O)c1ccco1)C(=O)NNC(=O)c1ccncc1 (centres undefined)	none
COCCn1c(SCC(=O)N2CCOCC2)nnc1-c1ccncc1	none
O=C(CSc1ccccc1C(=O)O)c1ccc(Cl)cc1	none
COc1ccc(CCN(Cc2cc3cc(C)c(C)cc3nc2Cl)C(=O)C2CC2)cc1	KCNQ2 inh -6.5
CC(CCc1ccc(O)cc1)NC1C2CC3CC(C2)CC1C3 (centres undefined)	none
CCC1C(=O)C(CC)C(c2ccccc2)NC1c1ccccc1 (centres undefined)	none (no result: KCNQ2 pot)
COc1ccccc1N1CCN(C(=O)c2ccc(C(C)(C)C)cc2)CC1	none (no result: KCNQ2 pot)
Cn1c(=O)n(C)c2cc(N3CCCCC3)c(NC(=O)c3cccc(Cl)c3)cc21	none (no result: KCNQ2 pot)
COc1ccc(C2CC(c3c(-c4ccccc4)c4cc(Cl)ccc4[nH]c3=O)=NN2S(C)(=O)=O)cc1 (centres undefined)	none
CC(C)(C)n1nc2c(c1NC(=O)COc1ccc(Cl)cc1)CSC2	none (no result: KCNQ2 pot)
Cc1[nH]c2ccc(C(=O)N3CCN(c4ccccc4Cl)CC3)cc2c1C	KCNQ2 inh -6.5
Cc1cc(C)nc(SCc2nnc(SCc3ccc([N+](=O)[O-])cc3)n2Cc2ccco2)n1	KCNQ2 inh -5.76
CCOC(=O)c1ccc(NC(=O)CN2CCN(C(=O)C3CCCO3)CC2)cc1 (centres undefined)	none (no result: KCNQ2 pot)
Cc1cc(C)nc(SCC(=O)N2CCc3ccccc32)n1	none (no result: KCNQ2 pot)
OC(c1ccc(F)cc1)(C1CCCCC1)C(CN1CCOCC1)c1ccccc1 (centres undefined)	KCNQ2 inh -5.7
COc1ccc(OCC(=O)Nc2ccc(N3CCN(Cc4ccccc4F)CC3)cc2)cc1	none
Cc1sc2nc(CSc3ccccc3)nc(N3CCC(C(N)=O)CC3)c2c1C	none
Cc1cccc(/C=C2\Sc3ccc(C(=O)N4CCC(C)CC4)cc3N(C)C2=O)c1	KCNQ2 inh -6.52
S=C(NCc1ccc(Cl)cc1)NCc1ccccn1	none (no result: KCNQ2 pot)
Cc1cc(=S)nc(-c2ccccn2)[nH]1	none
Cc1nc(NC(=O)CSc2ccccc2N)sc1C	none
N#CC(C#N)=Cc1c(N2CCN(c3ccccc3)CC2)nc2ccccn2c1=O	none (no result: KCNQ2 pot)
CCOCCCNc1ncnc2c1[nH]c1ccccc12	none
Cc1cc2occ(CC(=O)N(C)CC(=O)Nc3cccc(F)c3)c2cc1C	none
COc1cccc(OCC(=O)O/N=C(\N)c2ccncc2)c1	none
Cc1ccc(NC(=O)CN(c2ccccc2)S(=O)(=O)N(C)C)cc1C	none (no result: KCNQ2 pot)
Cc1ccc2c(c1)c1c(n2CC(O)CNC(CO)(CO)CO)CCCC1 (centres undefined)	none
CCc1ccc(NC(=S)N(CCCN2CCOCC2)Cc2ccco2)cc1	KCNQ2 pot 6.6
N#Cc1c(N2CCN(C(=O)c3ccco3)CC2)nc(-c2ccccc2)c2c1CCCC2	KCNQ2 inh -5.6
O=C(Nn1c(SCc2ccccc2F)nc2ccsc2c1=O)c1ccccc1	KCNQ2 inh -6.4
CC1=C(C(=O)OC2CCCCC2)C(c2ccc(N(C)C)cc2)NC(=O)N1 (centres undefined)	none (no result: KCNQ2 pot)
COc1ccccc1-n1c(C)c(C(=O)O)c2cc(OC)c3ccccc3c21	none
C=CCn1c(C)cc(C(=O)COC(=O)[C@@H](NC(=O)c2ccccc2Cl)C(C)C)c1C	KCNQ2 inh -7.5
CCC(c1nnc(SCc2nc3ccccc3s2)n1Cc1ccccc1)N(C)C (centres undefined)	KCNQ2 inh -6.34
CC(C)(C)NC(=S)NNC(=O)c1cccc(Br)c1	none
CC(=O)NCCc1nc2ccccc2n1CCc1ccccc1	none (no result: KCNQ2 pot)
CCOC(=O)C1=C(C)Nc2nc3ccccc3n2C1c1ccc(O)cc1 (centres undefined)	none
CSc1nnc(NC(=O)c2ccco2)s1	none
O=C(NCCc1c[nH]c2ccccc12)/C(=C\c1cccnc1)NC(=O)c1ccccc1Br	none (no result: KCNQ2 pot)
Cc1ccccc1OCC(=O)Nc1ccccc1-c1ccccc1NC(=O)COc1ccccc1C	KCNQ2 inh -5.61
COc1ccc(OC)c(S(=O)(=O)N2CCCC(C(=O)NCCN3CCOCC3)C2)c1 (centres undefined)	none
CCN(CC)C(=O)CSc1nc2ccccc2c(=O)n1-c1cccc(OC)c1	none (no result: KCNQ2 pot)
COc1cccc(NC(=O)c2nc(SC)ncc2Cl)c1	none
CC(C)(C)c1ccc(Cn2c(=N)n(CC(O)c3ccco3)c3ccccc32)cc1 (centres undefined)	none (no result: KCNQ2 pot)
O=C(c1cc(-c2ccccc2)nc2ccccc12)N1CCOCC1	none (no result: KCNQ2 pot)
COc1ccc2ccccc2c1CN(C)Cc1ccccc1	none
CCOC(=O)C1CCN(C(=O)COC(=O)c2ccc3c(c2)C(=O)N(c2ccc(OCC)cc2)C3=O)CC1	none
Clc1nnc(NN=C2CCCC2)c2ccccc12	KCNQ2 pot 9.46
O=C(COC(=O)C1(c2ccc(Cl)cc2)CCCC1)N1CCc2ccccc21	KCNQ2 inh -7.3
Clc1ccccc1CSc1snnc1-c1ccccc1	KCNQ2 inh -5.5
CN(C)c1ccsc1C(=O)NNS(=O)(=O)c1ccc(Cl)cc1	none (no result: KCNQ2 pot)

Screens from PubChem BioAssay.
